The supplement of paper PMC9023506
Where a name gives a salt, the structure may show the parent alone.

Test system: Danio rerio larvae (5 dpf)
Test: optomotor response to blue moving lines, difference vs DMSO (percentage points (treated minus DMSO)); higher = more of the behaviour than the DMSO vehicle control
Conditions: 10 µM; exposure time: 3 h pre-incubation + 3 h imaging
Method: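 5-dpf wild-type zebrafish larvae were imaged in 96-well plates. They were treated with 190 Tocris FDA-approved drugs at 10 µM (1 µl/ml DMSO) for 3 h before and 3 h during imaging at 28.5 °C, 48 larvae per drug. Automated image analysis gave % time moving and optomotor responses. Values are drug group mean minus DMSO vehicle mean (n=844), in percentage points, for 10 behaviours.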

| SMILES | optomotor response to blue moving lines |
| --- | --- |
| N#Cc1ccc(C(c2ccc(C#N)cc2)n2cncn2)cc1 [Letrozole] | 2.11 |
| CCOC(=O)c1ncn2c1CN(C)C(=O)c1cc(F)ccc1-2 [Flumazenil] | 11.4 |
| COc1cc2nc(N3CCN(C(=O)c4ccco4)CC3)nc(N)c2cc1OC [Prazosin hydrochloride] | 0.0687 |
| N#C[C@@H]1C[C@@H]2C[C@@H]2N1C(=O)[C@@H](N)C12CC3CC(CC(O)(C3)C1)C2 [Saxagliptin hydrochloride] | -7.01 |
| Cc1ccccc1C(=O)Nc1ccc(C(=O)N2CCCC(O)c3cc(Cl)ccc32)c(C)c1 (stereo not given) [Tolvaptan] | -0.344 |
| OCc1cc(C(O)CNCCCCCCOCCCCc2ccccc2)ccc1O (stereo not given) [Salmeterol xinafoate] | -3.67 |
| Cc1cn([C@H]2C=C[C@@H](CO)O2)c(=O)[nH]c1=O [Stavudine] | 10 |
| COC(c1ccccc1)(c1ccccc1)[C@H](Oc1nc(C)cc(C)n1)C(=O)O [Ambrisentan] | -7.26 |
| Nc1nc(Cl)nc2c1ncn2[C@@H]1O[C@H](CO)[C@@H](O)[C@@H]1F [Clofarabine] | 4.47 |
| CC(c1cc2ccccc2s1)N(O)C(N)=O (stereo not given) [Zileuton] | -7.52 |
| COc1ccc(C[C@@H](C)NC[C@H](O)c2ccc(O)c(NC=O)c2)cc1 [Arformoterol tartrate] | -4.26 |
| CNCc1ccc(-c2[nH]c3cc(F)cc4c3c2CCNC4=O)cc1 [Rucaparib camsylate] | 10.7 |
| Clc1ccccc1C(c1ccccc1)(c1ccccc1)n1ccnc1 [Clotrimazole] | 14.5 |
| O=C(O)c1cc(/N=N/c2ccc(S(=O)(=O)Nc3ccccn3)cc2)ccc1O [Sulfasalazine] | -4.22 |
| Cc1c(-c2ccc(O)cc2)n(Cc2ccc(OCCN3CCCCCC3)cc2)c2ccc(O)cc12 [Bazedoxifene acetate] | 1.43 |
| C[C@H](Cc1cc2c(c(C(N)=O)c1)N(CCCO)CC2)NCCOc1ccccc1OCC(F)(F)F [Silodosin] | 15.7 |
| CN(CCOc1ccc(NS(C)(=O)=O)cc1)CCc1ccc(NS(C)(=O)=O)cc1 [Dofetilide] | -7.25 |
| COC(=O)C1=C(C)NC(C)=C(C(=O)OC(C)C)C1c1cccc2nonc12 (stereo not given) [Isradipine] | -11.3 |
| CCOC(=O)[C@H](CCc1ccccc1)N[C@@H](C)C(=O)N1[C@H](C(=O)O)C[C@@H]2CCC[C@@H]21 [Ramipril] | 4.54 |
| CC(C)CN(C[C@@H](O)[C@H](Cc1ccccc1)NC(=O)O[C@H]1CO[C@H]2OCC[C@H]21)S(=O)(=O)c1ccc(N)cc1 [Darunavir] | 8.12 |

| SMILES | optomotor response to blue moving lines |
| --- | --- |
| CC(=O)Oc1cc2c(s1)CCN(C(C(=O)C1CC1)c1ccccc1F)C2 (stereo not given) [Prasugrel] | 3.83 |
| Cc1nc(Nc2ncc(C(=O)Nc3c(C)cccc3Cl)s2)cc(N2CCN(CCO)CC2)n1 [Dasatinib] | -13.1 |
| COc1ccc(-c2ccc3cc(C(=O)O)ccc3c2)cc1C12CC3CC(CC(C3)C1)C2 [Adapalene] | -1.19 |
| CCOC(=O)[C@H](CCc1ccccc1)N[C@H]1CCc2ccccc2N(CC(=O)O)C1=O [Benazepril hydrochloride] | 5.7 |
| CCCCCCCN(CC)CCCC(O)c1ccc(NS(C)(=O)=O)cc1 (stereo not given) [Ibutilide hemifumarate] | 12.1 |
| NC(=O)c1ncn([C@@H]2O[C@H](CO)[C@@H](O)[C@H]2O)n1 [Ribavirin] | 9.25 |
| O=C(Nc1c(Cl)cncc1Cl)c1ccc(OC(F)F)c(OCC2CC2)c1 [Roflumilast] | -1.76 |
| Clc1ccc2nsnc2c1NC1=NCCN1 [Tizanidine hydrochloride] | 3.61 |
| CC(C)c1nc(CN(C)C(=O)N[C@H](C(=O)N[C@@H](Cc2ccccc2)C[C@H](O)[C@H](Cc2ccccc2)NC(=O)OCc2cncs2)C(C)C)cs1 [Ritonavir] | -11.8 |
| CS(=O)(=O)CCNCc1ccc(-c2ccc3ncnc(Nc4ccc(OCc5cccc(F)c5)c(Cl)c4)c3c2)o1 [Lapatinib] | 6.39 |
| CCOC(=O)C1=C(C)NC(C)=C(C(=O)OC)C1c1cccc(Cl)c1Cl (stereo not given) [Felodipine] | -5.26 |
| CCOc1nc2cccc(C(=O)O)c2n1Cc1ccc(-c2ccccc2-c2nnn[nH]2)cc1 [Candesartan] | 9.66 |
| COc1ccccc1OCCNCC(O)COc1cccc2[nH]c3ccccc3c12 (stereo not given) [Carvedilol] | -0.112 |
| Cc1nc(-c2ccc(OCC(C)C)c(C#N)c2)sc1C(=O)O [Febuxostat] | -7.14 |
| Cc1cc(C2CCCCC2)n(O)c(=O)c1 [Ciclopirox] | -8.77 |
| CCCCC1=NC2(CCCC2)C(=O)N1Cc1ccc(-c2ccccc2-c2nnn[nH]2)cc1 [Irbesartan] | -14 |
| Nc1nc2c(ncn2COCCO)c(=O)[nH]1 [Acyclovir] | 10.2 |
| C[C@@H](O[C@H]1OCCN(Cc2n[nH]c(=O)[nH]2)[C@H]1c1ccc(F)cc1)c1cc(C(F)(F)F)cc(C(F)(F)F)c1 [Aprepitant] | 4.96 |
| O=c1[nH]c(=O)n([C@H]2C[C@H](O)[C@@H](CO)O2)cc1C(F)(F)F [Trifluorothymidine] | 6.73 |
| CC(C)n1c(/C=C/C(O)CC(O)CC(=O)O)c(-c2ccc(F)cc2)c2ccccc21 (stereo not given) [Fluvastatin sodium] | -4.94 |
